The full data set covers some 8,800 targets. This sample favours those with a hit. About 0.5% of all pairs of compound and target were hits.
Key:
Test in all cases: log2 fold change, soluble protein after heating vs DMSO (PISA); higher = thermal stabilisation; K562 lysate, 10 uM; active = over 0.2 and 3.5 SD of the protein, either way, in both replicates (recomputed)
[1] = compound: C#Cc1cccc(Nc2ncnc3cc(OCCOC)c(OCCOC)cc23)c1 [erlotinib]
Outline: (§1)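 The values are log-two fold changes in thermal stability compared with solvent controls and come from duplicates. They were obtained by TMTpro 16plex LC-MS/MS, with channel sums equalised, on the supernatant after 21,000xg for 90 min. That supernatant came from crude K562 extract at 1 mg/mL protein treated with 10 μM compound for 30 min, heated for 3 min across 48°C-58°C, pooled and brought to 0.5% NP-40 at 4°C.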

[2] = compound: C/C(=N\NC(=O)C1=CC(=CC=C1)S(=O)(=O)N2CCOCC2)/C3=C(C=CC(=C3)Cl)O
Outline: as §1

[3] = compound: C1=CC(=CC=C1C2=NC3=C(N2)C=C(C=C3)C(=O)N)OC4=CC=C(C=C4)Cl
Outline: as §1

[4] = compound: C1=CC2=C(C=CC(=C2)/C=C\3/C(=O)NC(=NCC4=CC=CS4)S3)N=C1
Outline: as §1

[5] = compound: C1=CC2=NC=CN=C2C=C1/C=C/3\C(=O)NC(=O)S3
Outline: as §1

[6] = compound: C1=CC=C(C=C1)C2=NC(=C(N2)C3=CC=NC=C3)C4=CC(=C(C=C4)Cl)O
Outline: as §1

[7] = compound: C1=CC=C2C(=C1)C3=NNC4=CC=CC(=C43)C2=O
Outline: as §1

[8] = compound: C1CCN(C1)C(=O)NC2=CC=CC(=C2)NC3=NC=C(C(=N3)NCCC4=CN=CN4)Br
Outline: as §1

[9] = compound: C1CN(CCC1(CC2=CC=C(C=C2)Cl)N)C3=NC=NC4=C3C=CN4
Outline: as §1

[10] = compound: C1COCCN1CCN2C3=CC=CC=C3N=C2NC(=O)C4=CC(=CC=C4)[N+](=O)[O-] [IRAK-1-4 Inhibitor I]
Outline: as §1

[11] = compound: C=CC(=O)N1CCC[C@@H](n2nc(-c3ccc(Oc4ccccc4)cc3)c3c(N)ncnc32)C1 [ibrutinib]
Outline: as §1

[12] = compound: CC(=O)c1cnc2ccc(-c3cc(Cl)c(O)c(Cl)c3)nc2c1N[C@H]1CC[C@H](CN(C)C)CC1
Outline: as §1

[13] = compound: CC(C)(C)Cn1c(N)nc2ccc(-c3[nH]c(C(C)(C)C)nc3-c3ccc(F)cc3)nc21 [ralimetinib]
Outline: as §1

[14] = compound: CC(C)(O)CC(=O)NCCn1ccc2ncnc(Nc3ccc(Oc4cccc(C(F)(F)F)c4)c(Cl)c3)c21
Outline: as §1

[15] = compound: CC(C)C1=C2N=C(C=C(N2N=C1)NCC3=CC=CC=C3)NCCCCCCN
Outline: as §1

[16] = compound: CC1=C(C(CC(=O)N1)C2=CC=C(C=C2)C(F)(F)F)C(=O)NC3=C(C=C4C(=C3)C=NN4)F
Outline: as §1

[17] = compound: CC1=C(C2=C(C=C1)C(=O)C3=CC=CC=C3N2CCCN)C
Outline: as §1

[18] = compound: CC1=C(C=C(C=C1)NC(=O)C2=CC(=CC=C2)C(C)(C)C#N)NC3=CC4=C(C=C3)N=CN(C4=O)C
Outline: as §1

[19] = compound: CC1=C(C=C(C=C1)NC(=O)C2=CC(=CC=C2)N(C)C)NC(=O)C3=CC=C(C=C3)O
Outline: as §1

[20] = compound: CC1=CC=C(C=C1)SC2=C3C=C(SC3=CN=C2)C(=O)N
Outline: as §1

Measured: log2 fold change

NQO1 (UniProt P15559)
Sequence of UniProt P15559 (P15559 whole entry, looked up): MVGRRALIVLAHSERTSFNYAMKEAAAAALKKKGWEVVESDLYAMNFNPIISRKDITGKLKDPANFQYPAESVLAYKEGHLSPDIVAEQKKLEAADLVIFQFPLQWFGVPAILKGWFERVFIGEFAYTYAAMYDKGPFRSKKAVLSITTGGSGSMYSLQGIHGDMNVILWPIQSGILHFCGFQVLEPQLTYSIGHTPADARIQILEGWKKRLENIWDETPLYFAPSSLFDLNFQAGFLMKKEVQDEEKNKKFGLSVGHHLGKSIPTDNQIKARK
inactive: [1] -0.033 | [2] 0.081 | [3] 0.055 | [4] -0.08 | [5] -0.02 | [6] -0.022 | [7] -0.192 | [8] 0.005 | [9] 0.006 | [10] -0.017 | [11] 0.009 | [12] -0.003 | [13] 0.033 | [14] 0.081 | [15] -0.009 | [16] 0.001 | [17] 0.159 | [18] 0.038 | [19] -0.025 | [20] 0.067

MRPL58 (UniProt Q14197)
inactive: [1] 0.025 | [2] -0.005 | [3] 0.054 | [4] -0.003 | [5] 0.01 | [6] -0.002 | [7] -0.025 | [8] -0.078 | [9] 0.043 | [10] -0.012 | [11] 0.025 | [12] 0.032 | [13] -0.022 | [14] 0.006 | [15] -0.013 | [16] 0.089 | [17] -0.034 | [18] -0.035 | [19] 0.032 | [20] 0.053

NONO (UniProt Q15233)
Sequence of UniProt Q15233 (Q15233 whole entry, looked up): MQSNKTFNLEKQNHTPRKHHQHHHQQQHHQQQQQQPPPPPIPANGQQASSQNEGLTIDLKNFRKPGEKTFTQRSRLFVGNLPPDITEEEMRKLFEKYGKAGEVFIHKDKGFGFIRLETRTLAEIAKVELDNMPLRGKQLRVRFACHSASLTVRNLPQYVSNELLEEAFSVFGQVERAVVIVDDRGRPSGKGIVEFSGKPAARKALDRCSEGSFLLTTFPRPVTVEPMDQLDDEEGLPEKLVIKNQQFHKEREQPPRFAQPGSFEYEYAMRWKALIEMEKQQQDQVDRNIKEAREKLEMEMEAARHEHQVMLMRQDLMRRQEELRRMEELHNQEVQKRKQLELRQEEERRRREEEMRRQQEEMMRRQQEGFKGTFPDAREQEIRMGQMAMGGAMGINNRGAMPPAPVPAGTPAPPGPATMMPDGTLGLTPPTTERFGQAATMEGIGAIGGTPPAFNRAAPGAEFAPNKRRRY
inactive: [1] 0.021 | [2] -0.048 | [3] 0 | [4] -0.006 | [5] -0.017 | [6] 0.025 | [7] -0.027 | [8] 0.014 | [9] 0.002 | [10] 0.005 | [11] -0.013 | [12] 0.006 | [13] 0.008 | [14] -0.002 | [15] 0.006 | [16] -0.006 | [17] -0.006 | [18] -0.016 | [19] 0.015 | [20] 0.014

ORC3 isoform 2 (UniProt Q9UBD5)
inactive: [1] -0.006 | [2] -0.048 | [3] -0.046 | [4] 0.004 | [5] 0.053 | [6] -0.011 | [7] -0.045 | [8] -0.015 | [9] -0.007 | [10] -0.008 | [11] -0.034 | [12] 0.007 | [13] 0.034 | [14] -0.05 | [15] 0.008 | [16] 0.048 | [17] -0.036 | [18] 0.003 | [19] 0.029 | [20] -0.012

PANK1 (UniProt Q8TE04)
inactive: [1] -0.003 | [2] -0.048 | [3] 0.033 | [4] 0.026 | [5] 0.098 | [6] 0.015 | [7] -0.069 | [8] -0.036 | [9] 0.054 | [10] -0.061 | [11] -0.031 | [12] -0.007 | [13] 0.04 | [14] -0.003 | [15] -0.079 | [16] 0.045 | [17] -0.068 | [18] -0.035 | [19] -0.025 | [20] 0.064

NUP133 (UniProt Q8WUM0)
inactive: [1] 0.01 | [2] -0.016 | [3] 0.006 | [4] 0.019 | [5] -0.018 | [6] 0.017 | [7] -0.023 | [8] -0.04 | [9] 0.015 | [10] 0.026 | [11] 0.016 | [12] -0.015 | [13] 0.006 | [14] 0.045 | [15] -0.01 | [16] 0.064 | [17] -0.02 | [18] 0.01 | [19] 0.009 | [20] -0.002

NADK2 (UniProt Q4G0N4)
inactive: [1] 0.005 | [2] -0.024 | [3] 0.011 | [4] 0.104 | [5] -0.026 | [6] -0.003 | [7] -0.017 | [8] -0.019 | [9] 0.031 | [10] 0.025 | [11] -0.017 | [12] -0.006 | [13] 0.005 | [14] -0.03 | [15] -0.02 | [16] -0.007 | [17] 0.008 | [18] 0.024 | [19] 0.023 | [20] 0.042

NACC1 (UniProt Q96RE7)
inactive: [1] -0.006 | [2] 0.038 | [3] 0.036 | [4] -0.023 | [5] -0.004 | [6] 0.01 | [7] -0.011 | [8] 0.023 | [9] -0.014 | [10] 0.009 | [11] -0.015 | [12] -0.001 | [13] 0.009 | [14] -0.003 | [15] -0.014 | [16] 0.039 | [17] -0.016 | [18] -0.022 | [19] 0.009 | [20] -0.022

MSH3 (UniProt P20585)
inactive: [1] -0.046 | [2] -0.021 | [3] 0.042 | [4] 0.011 | [5] -0.025 | [6] 0.007 | [7] -0.026 | [8] -0.038 | [9] 0.058 | [10] 0.004 | [11] 0 | [12] -0.017 | [13] 0.024 | [14] -0.037 | [15] -0.039 | [16] 0.023 | [17] -0.025 | [18] -0.018 | [19] -0.007 | [20] -0.005

NCAPH (UniProt Q15003)
Sequence of UniProt Q15003 (Q15003 whole entry, looked up): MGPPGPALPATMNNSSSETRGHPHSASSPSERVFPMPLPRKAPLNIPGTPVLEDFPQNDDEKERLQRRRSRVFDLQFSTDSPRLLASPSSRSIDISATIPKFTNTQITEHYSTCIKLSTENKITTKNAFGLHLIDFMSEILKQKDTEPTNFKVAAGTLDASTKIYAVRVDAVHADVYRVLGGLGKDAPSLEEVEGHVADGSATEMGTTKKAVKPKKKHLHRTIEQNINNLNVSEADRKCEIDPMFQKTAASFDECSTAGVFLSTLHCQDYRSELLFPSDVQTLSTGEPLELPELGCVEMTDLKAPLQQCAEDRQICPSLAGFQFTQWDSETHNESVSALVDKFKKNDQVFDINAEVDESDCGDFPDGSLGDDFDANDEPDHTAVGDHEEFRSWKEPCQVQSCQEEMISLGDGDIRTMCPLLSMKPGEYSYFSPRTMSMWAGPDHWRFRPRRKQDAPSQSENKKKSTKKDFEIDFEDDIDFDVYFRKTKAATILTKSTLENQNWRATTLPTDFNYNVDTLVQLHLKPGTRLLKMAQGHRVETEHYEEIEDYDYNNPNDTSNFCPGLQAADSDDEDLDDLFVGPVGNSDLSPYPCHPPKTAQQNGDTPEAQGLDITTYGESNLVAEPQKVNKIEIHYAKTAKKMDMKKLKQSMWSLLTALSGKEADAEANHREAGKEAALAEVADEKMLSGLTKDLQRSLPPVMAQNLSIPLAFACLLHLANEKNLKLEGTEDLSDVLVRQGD
inactive: [1] 0.036 | [2] -0.008 | [3] -0.006 | [4] -0.007 | [5] -0.002 | [6] -0.012 | [7] -0.063 | [8] -0.008 | [9] -0.018 | [10] 0 | [11] 0.006 | [12] 0.016 | [13] -0.002 | [14] -0.031 | [15] -0.013 | [16] 0.003 | [17] -0.001 | [18] -0.003 | [19] 0.012 | [20] 0.011

MYCBP (UniProt Q99417)
Sequence of UniProt Q99417 (Q99417 whole entry, looked up): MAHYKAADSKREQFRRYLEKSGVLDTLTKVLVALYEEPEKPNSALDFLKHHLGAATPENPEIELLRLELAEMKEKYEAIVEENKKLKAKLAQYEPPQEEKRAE
inactive: [1] 0.007 | [2] -0.001 | [3] 0.011 | [4] 0.007 | [5] 0 | [6] 0.019 | [7] 0 | [8] 0.024 | [9] 0.076 | [10] 0.04 | [11] 0.188 | [12] -0.009 | [13] 0.021 | [14] -0.04 | [15] 0.002 | [16] -0.007 | [17] -0.017 | [18] 0.032 | [19] -0.002 | [20] -0.009

NGLY1 (UniProt Q96IV0)
Sequence of UniProt Q96IV0 (Q96IV0 whole entry, looked up): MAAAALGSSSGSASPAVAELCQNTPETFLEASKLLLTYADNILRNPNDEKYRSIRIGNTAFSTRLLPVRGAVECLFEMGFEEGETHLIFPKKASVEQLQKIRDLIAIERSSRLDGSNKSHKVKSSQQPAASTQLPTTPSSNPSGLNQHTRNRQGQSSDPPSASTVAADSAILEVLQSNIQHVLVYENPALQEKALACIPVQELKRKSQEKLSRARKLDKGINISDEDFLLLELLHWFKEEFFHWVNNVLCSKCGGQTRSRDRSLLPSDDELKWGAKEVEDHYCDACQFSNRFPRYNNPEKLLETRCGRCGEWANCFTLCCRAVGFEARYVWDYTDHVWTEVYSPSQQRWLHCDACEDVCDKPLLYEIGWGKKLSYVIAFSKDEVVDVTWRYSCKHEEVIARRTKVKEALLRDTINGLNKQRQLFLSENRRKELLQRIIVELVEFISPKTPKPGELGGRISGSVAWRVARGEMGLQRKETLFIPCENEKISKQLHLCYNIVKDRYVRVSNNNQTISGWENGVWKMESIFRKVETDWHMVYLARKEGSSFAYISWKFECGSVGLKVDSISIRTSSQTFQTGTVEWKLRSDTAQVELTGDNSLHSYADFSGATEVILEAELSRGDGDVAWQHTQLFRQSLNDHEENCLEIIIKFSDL
inactive: [1] 0.022 | [2] -0.064 | [3] -0.031 | [4] -0.01 | [5] -0.009 | [6] 0.009 | [7] -0.063 | [8] -0.001 | [9] -0.011 | [10] -0.024 | [11] 0 | [12] -0.01 | [13] 0.011 | [14] -0.008 | [15] 0.03 | [16] -0.001 | [17] -0.01 | [18] -0.006 | [19] 0.017 | [20] 0

MVB12A (UniProt Q96EY5)
inactive: [1] 0.027 | [2] -0.049 | [3] 0.022 | [4] -0.001 | [5] -0.024 | [6] -0.001 | [7] -0.046 | [8] -0.089 | [9] -0.003 | [10] -0.001 | [11] 0.049 | [12] 0.009 | [13] -0.008 | [14] 0.001 | [15] -0.003 | [16] -0.015 | [17] 0.033 | [18] -0.015 | [19] 0.043 | [20] 0.02

OLA1 (UniProt Q9NTK5)
inactive: [1] 0.038 | [2] 0.031 | [3] 0.029 | [4] -0.02 | [5] 0.02 | [6] 0.007 | [7] -0.048 | [8] 0.022 | [9] 0.02 | [10] -0.02 | [11] 0.009 | [12] -0.002 | [13] 0.015 | [14] 0.03 | [15] 0.02 | [16] -0.023 | [17] 0.023 | [18] -0.004 | [19] 0.029 | [20] 0.014

NSUN2 (UniProt Q08J23)
Sequence of UniProt Q08J23 (Q08J23 whole entry, looked up): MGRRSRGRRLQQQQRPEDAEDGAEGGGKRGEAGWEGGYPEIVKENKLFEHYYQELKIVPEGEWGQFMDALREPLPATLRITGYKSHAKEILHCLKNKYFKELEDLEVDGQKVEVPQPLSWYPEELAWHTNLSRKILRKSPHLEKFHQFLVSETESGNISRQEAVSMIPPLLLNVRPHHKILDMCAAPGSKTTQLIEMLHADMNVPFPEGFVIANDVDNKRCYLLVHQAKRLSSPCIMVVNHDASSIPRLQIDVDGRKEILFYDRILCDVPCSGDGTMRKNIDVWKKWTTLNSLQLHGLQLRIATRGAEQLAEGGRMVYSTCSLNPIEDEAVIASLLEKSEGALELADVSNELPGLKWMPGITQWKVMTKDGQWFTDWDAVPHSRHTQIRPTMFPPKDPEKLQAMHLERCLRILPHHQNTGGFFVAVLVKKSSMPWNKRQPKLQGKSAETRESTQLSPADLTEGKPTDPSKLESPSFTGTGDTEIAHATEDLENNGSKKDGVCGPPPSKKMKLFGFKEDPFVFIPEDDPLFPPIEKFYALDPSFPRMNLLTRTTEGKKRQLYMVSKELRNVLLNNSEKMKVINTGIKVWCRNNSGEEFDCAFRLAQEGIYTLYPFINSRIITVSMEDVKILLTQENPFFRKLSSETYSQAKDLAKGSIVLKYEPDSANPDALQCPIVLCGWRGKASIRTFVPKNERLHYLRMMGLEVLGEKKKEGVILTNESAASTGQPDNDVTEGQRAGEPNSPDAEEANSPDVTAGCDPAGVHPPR
inactive: [1] 0.004 | [2] 0.04 | [3] -0.018 | [4] 0.006 | [5] 0.004 | [6] -0.006 | [7] -0.016 | [8] 0.033 | [9] -0.018 | [10] -0.002 | [11] 0.014 | [12] 0.011 | [13] 0.023 | [14] 0.015 | [15] 0.006 | [16] 0.008 | [17] 0.006 | [18] -0.035 | [19] 0.033 | [20] 0.017

N4BP2 (UniProt Q86UW6)
Sequence of UniProt Q86UW6 (Q86UW6 whole entry, looked up): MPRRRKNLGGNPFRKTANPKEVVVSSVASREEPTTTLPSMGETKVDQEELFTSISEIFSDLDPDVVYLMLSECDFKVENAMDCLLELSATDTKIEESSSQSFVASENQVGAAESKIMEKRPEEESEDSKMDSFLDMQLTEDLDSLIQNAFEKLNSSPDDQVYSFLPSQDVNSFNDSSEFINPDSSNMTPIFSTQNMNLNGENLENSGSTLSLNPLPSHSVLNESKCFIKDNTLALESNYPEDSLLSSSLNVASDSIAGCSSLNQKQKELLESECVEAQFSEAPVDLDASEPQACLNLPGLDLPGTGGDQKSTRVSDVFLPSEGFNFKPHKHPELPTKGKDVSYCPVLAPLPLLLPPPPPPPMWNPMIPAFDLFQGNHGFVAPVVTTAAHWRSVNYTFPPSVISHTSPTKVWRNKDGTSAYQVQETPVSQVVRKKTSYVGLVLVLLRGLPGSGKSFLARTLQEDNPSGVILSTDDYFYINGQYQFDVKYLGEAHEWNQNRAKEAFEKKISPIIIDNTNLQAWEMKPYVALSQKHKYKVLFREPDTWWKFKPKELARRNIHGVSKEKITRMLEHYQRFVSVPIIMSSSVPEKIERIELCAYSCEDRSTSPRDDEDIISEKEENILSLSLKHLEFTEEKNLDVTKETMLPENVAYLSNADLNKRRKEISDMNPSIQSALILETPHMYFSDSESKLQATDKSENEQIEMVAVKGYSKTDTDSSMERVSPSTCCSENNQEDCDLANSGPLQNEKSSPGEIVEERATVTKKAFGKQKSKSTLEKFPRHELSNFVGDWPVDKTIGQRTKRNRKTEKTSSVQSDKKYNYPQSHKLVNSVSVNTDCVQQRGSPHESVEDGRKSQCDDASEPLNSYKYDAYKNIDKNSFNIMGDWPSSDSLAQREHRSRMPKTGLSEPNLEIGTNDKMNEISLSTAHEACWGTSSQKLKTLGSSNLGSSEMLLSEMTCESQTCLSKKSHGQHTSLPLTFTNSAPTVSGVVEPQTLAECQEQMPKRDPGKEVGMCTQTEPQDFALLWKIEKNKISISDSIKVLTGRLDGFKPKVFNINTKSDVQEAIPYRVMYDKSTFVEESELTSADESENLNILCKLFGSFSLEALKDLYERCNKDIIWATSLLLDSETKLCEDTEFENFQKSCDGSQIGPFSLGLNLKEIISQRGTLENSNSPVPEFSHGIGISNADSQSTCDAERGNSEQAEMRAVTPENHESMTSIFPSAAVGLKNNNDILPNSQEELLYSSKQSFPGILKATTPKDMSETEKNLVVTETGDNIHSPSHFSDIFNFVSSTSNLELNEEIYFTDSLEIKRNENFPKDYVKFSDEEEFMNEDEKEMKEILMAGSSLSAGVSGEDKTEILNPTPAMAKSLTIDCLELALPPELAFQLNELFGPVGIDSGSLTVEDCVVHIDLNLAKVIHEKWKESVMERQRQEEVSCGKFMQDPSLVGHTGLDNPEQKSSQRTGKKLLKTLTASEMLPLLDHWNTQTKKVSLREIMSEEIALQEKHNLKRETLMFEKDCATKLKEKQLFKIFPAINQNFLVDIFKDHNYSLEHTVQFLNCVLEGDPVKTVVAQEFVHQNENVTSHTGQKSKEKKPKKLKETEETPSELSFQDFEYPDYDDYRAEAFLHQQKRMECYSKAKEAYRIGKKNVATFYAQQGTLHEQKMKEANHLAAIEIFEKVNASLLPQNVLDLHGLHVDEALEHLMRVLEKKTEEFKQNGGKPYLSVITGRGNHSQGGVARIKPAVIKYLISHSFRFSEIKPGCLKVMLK
inactive: [1] 0.04 | [2] -0.029 | [3] -0.09 | [4] 0.069 | [5] -0.015 | [6] 0.001 | [7] 0.106 | [8] -0.021 | [9] -0.068 | [10] -0.022 | [11] 0.094 | [12] -0.041 | [13] 0.038 | [14] -0.053 | [15] 0.047 | [16] 0.03 | [17] -0.011 | [18] -0.005 | [19] -0.034 | [20] -0.027

Source: the supplement of paper PMC10849652
